Results from PubChem BioAssay.
The source made the active and inactive calls. Unless noted, no rule for the calls is given here.

Experiments:
[1] = compounds binding Alexa647 anti-His antibody – biochemical, small-molecule microarray, 635 nm fluorescence, artefact control for SMM control protein annotation, primary screen (AID 1128); conditions: higher = more signal;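 also: score merges feature fluorescence with signal-to-noise for each printed compound spot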
[2] = test system: Human papillomavirus type 1a E7 protein (residues 1-88); assay: HPV1a E7 small-molecule binders, primary screen, biochemical, small-molecule microarray, residues 1-88, 635 nm (AID 1129); conditions: small-molecule microarray binding, fluorescence 635 nm; higher = more signal
[3] = molecular target: Focal adhesion kinase 1 (Homo sapiens) (UniProt Q05397); assay: PTK2 protein binding on printed compound slides – biochemical, small-molecule microarray, 635/667 nm fluorescence, BSA, DTT, primary screen (AID 1130); conditions: 635 nm fluorescence, higher = more signal;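 also: composite of spot emission at 667 nm and signal to noise over triplicate slides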
Focal adhesion kinase 1 (Homo sapiens), sequence (Q05397 whole entry, looked up): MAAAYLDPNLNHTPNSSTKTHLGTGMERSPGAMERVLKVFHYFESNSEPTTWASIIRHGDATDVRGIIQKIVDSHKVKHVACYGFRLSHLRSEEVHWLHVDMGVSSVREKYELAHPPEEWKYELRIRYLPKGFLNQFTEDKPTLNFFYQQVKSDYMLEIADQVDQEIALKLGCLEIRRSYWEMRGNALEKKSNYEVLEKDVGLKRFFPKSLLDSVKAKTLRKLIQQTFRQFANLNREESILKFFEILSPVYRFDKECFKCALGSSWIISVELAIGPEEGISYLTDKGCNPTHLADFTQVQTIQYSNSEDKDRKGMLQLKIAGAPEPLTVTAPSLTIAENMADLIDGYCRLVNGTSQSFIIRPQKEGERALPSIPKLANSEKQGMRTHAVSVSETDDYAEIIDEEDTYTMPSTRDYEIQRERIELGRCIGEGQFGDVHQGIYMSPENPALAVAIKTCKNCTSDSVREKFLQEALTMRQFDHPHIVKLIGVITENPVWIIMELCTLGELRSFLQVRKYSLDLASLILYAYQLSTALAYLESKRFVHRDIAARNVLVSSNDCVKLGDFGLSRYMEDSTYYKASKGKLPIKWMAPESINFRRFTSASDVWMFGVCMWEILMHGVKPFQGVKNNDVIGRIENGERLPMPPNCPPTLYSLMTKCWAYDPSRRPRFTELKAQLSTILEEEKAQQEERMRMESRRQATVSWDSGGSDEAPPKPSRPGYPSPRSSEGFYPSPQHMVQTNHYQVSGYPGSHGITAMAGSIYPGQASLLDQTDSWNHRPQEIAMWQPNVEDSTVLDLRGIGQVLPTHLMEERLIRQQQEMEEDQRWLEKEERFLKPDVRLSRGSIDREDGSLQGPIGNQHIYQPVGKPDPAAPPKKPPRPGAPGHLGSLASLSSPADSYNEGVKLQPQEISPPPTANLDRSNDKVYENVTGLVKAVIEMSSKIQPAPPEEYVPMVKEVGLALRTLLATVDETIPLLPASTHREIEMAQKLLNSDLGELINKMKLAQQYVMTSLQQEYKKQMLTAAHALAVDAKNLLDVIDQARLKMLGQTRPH

[4] = test system: Fibrinogen (Alexa647-labelled); assay: Alexa647-fibrinogen binding to printed small molecules – biochemical, small-molecule microarray, 635/667 nm fluorescence, artefact control for SMM control-protein annotation, profiling panel (AID 1131); conditions: fibrinogen-A647 binding fluorescence, higher = more signal;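 also: z-score merges 667 nm fluorescence with per-spot signal-to-noise over triplicate slides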
[5] = molecular target: Follistatin (Homo sapiens) (UniProt P19883); assay: FST protein binding to printed compounds – biochemical, small-molecule microarray, 635/667 nm fluorescence, primary screen (AID 1132); conditions: 635 nm fluorescence, higher = more signal
Follistatin (Homo sapiens), sequence (P19883 whole entry, looked up): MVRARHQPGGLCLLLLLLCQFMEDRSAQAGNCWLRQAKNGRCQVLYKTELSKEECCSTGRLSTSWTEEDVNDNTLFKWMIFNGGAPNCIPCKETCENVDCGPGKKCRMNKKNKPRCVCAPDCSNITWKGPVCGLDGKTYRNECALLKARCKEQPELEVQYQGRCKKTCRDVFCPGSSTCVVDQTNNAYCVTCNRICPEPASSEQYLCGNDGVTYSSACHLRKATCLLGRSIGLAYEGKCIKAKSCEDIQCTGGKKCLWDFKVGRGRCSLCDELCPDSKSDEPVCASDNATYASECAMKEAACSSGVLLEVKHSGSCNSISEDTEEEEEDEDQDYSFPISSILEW

[6] = molecular target: Fibroblast growth factor 2 (Homo sapiens) (UniProt P09038); assay: basic fibroblast growth factor binding to printed compounds – biochemical, small-molecule microarray, 635/667 nm fluorescence, primary screen (AID 1133); conditions: FGF2, fluorescence 635/667, higher = more signal
Fibroblast growth factor 2 (Homo sapiens), sequence (P09038 whole entry, looked up): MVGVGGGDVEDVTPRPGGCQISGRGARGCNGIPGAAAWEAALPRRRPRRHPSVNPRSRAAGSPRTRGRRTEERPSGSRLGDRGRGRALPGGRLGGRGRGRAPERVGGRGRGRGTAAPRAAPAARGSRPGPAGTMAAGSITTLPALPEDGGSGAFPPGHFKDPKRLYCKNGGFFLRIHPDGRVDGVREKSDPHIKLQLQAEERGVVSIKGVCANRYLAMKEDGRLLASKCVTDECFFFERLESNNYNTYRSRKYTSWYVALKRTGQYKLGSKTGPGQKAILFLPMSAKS

[7] = JC-1 mitochondrial potential readout, lung cancer cells – cell-based, A549, JC-1 fluorescence, basal, 24 h, 100 nL, profiling panel (AID 1138); conditions: higher = more signal;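 also: A549 lung adenocarcinoma cells under basal conditions with no added stimulus; test concentration not given here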
Lefty1 = Lefty1 protein binding to printed compounds – biochemical, small-molecule microarray, 635/667 nm fluorescence, primary screen (AID 1139); conditions: fluorescence 635/667, higher = more signal
[8] = test system: wheat germ agglutinin (Triticum aestivum), Alexa647-labelled; assay: Alexa647-WGA lectin binding to printed small molecules – biochemical, small-molecule microarray, 635/667 nm fluorescence, artefact control for SMM control-protein annotation, profiling panel (AID 1140); conditions: WGA-A647 binding, 635 nm fluorescence, higher = more signal;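 also: score merges 667 nm feature emission with signal to noise over triplicate slides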
[9] = molecular target: Luciferin 4-monooxygenase (Photinus pyralis) (UniProt P08659); assay: inhibition of purified Photinus pyralis luciferase – biochemical, luminescence, purified enzyme, 2006 set, primary screen (AID 1141); conditions: purified firefly luciferase, SteadyGlo luminescence, 30 min; higher = more signal, called active from +8 up or from −8 down;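 also: cell-free assay with purified firefly luciferase at 100 ng per well in PBS; test concentration not given here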
Luciferin 4-monooxygenase (Photinus pyralis), sequence (P08659 whole entry, looked up): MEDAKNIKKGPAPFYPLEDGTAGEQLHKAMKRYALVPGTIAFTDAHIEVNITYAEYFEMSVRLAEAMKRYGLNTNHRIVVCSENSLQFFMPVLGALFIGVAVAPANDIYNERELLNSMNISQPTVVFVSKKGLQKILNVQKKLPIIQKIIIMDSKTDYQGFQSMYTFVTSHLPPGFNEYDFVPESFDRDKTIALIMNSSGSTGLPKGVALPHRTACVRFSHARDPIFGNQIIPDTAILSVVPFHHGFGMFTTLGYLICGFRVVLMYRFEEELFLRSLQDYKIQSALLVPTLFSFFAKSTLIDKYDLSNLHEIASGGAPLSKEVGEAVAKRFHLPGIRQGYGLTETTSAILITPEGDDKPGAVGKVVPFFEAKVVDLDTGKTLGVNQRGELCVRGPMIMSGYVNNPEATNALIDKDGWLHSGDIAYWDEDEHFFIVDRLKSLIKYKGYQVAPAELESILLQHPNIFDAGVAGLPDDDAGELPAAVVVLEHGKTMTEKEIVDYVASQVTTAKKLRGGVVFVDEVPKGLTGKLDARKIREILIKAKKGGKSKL

[10] = test system: Wnt5a (protein binding on small-molecule microarray); assay: small molecules binding Wnt5a protein – biophysical, small-molecule microarray, 635/667 nm fluorescence, primary screen (AID 1142); conditions: 635 nm fluorescence, higher = more signal;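 also: fluorescence read at 667 nm with signal to noise per printed feature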
[11] = ATP-based viability of Huh7 replicon cells – cell-based, CellTiter-Glo luminescence, basal, 48 h, cytotoxicity control for HCV replication inhibitor project, primary screen (AID 1143); conditions: higher = more signal, called active from +8 up or from −8 down;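 also: Huh7 hepatoma cells carrying a hepatitis C replication reporter with no stimulus; test concentration not given here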
[12] = Pseudomonas biofilm growth suppression – PAO1 strain, BacTiter-Glo luminescence, LB-PBS, primary screen (AID 1144); conditions: P. aeruginosa PAO1 biofilm, 12 h, higher = more signal
[13] = basal CRE-LacZ reporter activity in PC12 – cell-based, unstimulated, primary screen (AID 1145); conditions: no forskolin, luminescence, 4.5 h, higher = more signal, called active from +8 up or from −8 down
[14] = forskolin-driven CRE-LacZ activity in PC12 – cell-based, CRE-LacZ reporter, forskolin-stimulated, primary screen (AID 1146); conditions: luminescence, 4.5 h, higher = more signal, called active from +8 up or from −8 down;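 also: PC12 cells with 6xCRE LacZ reporter stimulated by forskolin 10 µM; beta-galactosidase reporter signal reflecting CREB driven transcription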
[15] = molecular target: Streptavidin (Streptomyces avidinii) (UniProt P22629); assay: compounds binding control protein streptavidin – biophysical, small-molecule microarray, 635/667 nm fluorescence, artefact control for SMM compound annotation, primary screen (AID 1147); conditions: higher = more signal;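 also: signal reflects streptavidin binding to arrayed compounds as a control protein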
Streptavidin (Streptomyces avidinii), sequence (P22629 whole entry, looked up): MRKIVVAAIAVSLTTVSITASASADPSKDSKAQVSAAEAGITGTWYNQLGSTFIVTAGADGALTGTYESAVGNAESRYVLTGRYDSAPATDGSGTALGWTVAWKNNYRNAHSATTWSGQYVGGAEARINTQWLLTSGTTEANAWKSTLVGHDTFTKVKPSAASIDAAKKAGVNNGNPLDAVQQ

[16] = probe aInhba binding on compound microarray – biochemical, small-molecule microarray, 635/667 nm fluorescence, primary screen (AID 1148); conditions: higher = more signal;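 also: score merges 667nm spot fluorescence with signal-to-noise for antibody binding to printed compounds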
Torsin-1A (Homo sapiens) [17] = molecular target: Torsin-1A (Homo sapiens) (UniProt O14656); assay: TOR1A wild-type binding on microarray – cell lysate, small-molecule microarray, lysate, 635/667 nm, primary screen (AID 1149); conditions: COS7 hTOR1A-WT lysate, 635 nm fluorescence, higher = more signal
Torsin-1A (Homo sapiens), sequence (O14656 whole entry, looked up): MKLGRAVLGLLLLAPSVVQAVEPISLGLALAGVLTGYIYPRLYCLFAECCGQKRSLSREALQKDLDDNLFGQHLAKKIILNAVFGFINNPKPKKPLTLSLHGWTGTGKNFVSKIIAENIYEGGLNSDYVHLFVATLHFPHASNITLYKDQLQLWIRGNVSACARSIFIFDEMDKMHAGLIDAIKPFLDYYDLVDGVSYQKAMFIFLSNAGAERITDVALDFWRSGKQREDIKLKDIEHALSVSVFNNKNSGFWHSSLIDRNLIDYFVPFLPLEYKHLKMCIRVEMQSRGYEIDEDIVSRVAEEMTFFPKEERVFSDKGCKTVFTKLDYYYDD

Torsin-1A (Homo sapiens) [18] = molecular target: Torsin-1A (Homo sapiens) (UniProt O14656); assay: torsin A mutant lysate binding on microarrays – cell lysate, small-molecule microarray, COS7 lysate, 635/667 nm fluorescence, primary screen (AID 1150); conditions: COS7 hTOR1A mutant lysate, 635 nm fluorescence, higher = more signal;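 also: score pools 667 nm emission and signal to noise measuring lysate protein binding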
[19] = test system: Sonic hedgehog protein (Shh); assay: Sonic hedgehog microarray binding compounds – biochemical, small-molecule microarray, 635/667 nm fluorescence, primary screen (AID 1151); conditions: 635 nm fluorescence, higher = more signal;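 also: Shh protein binding to compounds spotted on small-molecule microarray slides; score combines spot fluorescence intensity with signal-to-noise across triplicate slides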

| SMILES | composite z-score [1] | composite z-score [2] | composite z-score [3] | composite z-score [4] | composite z-score [5] | composite z-score [6] | z-score [7] | composite z-score (Lefty1) | composite z-score [8] | z-score [9] | composite z-score [10] | z-score [11] | z-score [12] | z-score [13] | z-score [14] | composite z-score [15] | composite z-score [16] | composite z-score (Torsin-1A (Homo sapiens) [17]) | composite z-score (Torsin-1A (Homo sapiens) [18]) | composite z-score [19] |
| --- | --- | --- | --- | --- | --- | --- | --- | --- | --- | --- | --- | --- | --- | --- | --- | --- | --- | --- | --- | --- |
| O=C1OCCC=C[C@H]2OC34C=CCN(c5ccc6ccccc6c5)C(=O)[C@H]3N(CCCCCO)C(=O)[C@@H]4C12 (stereo not given in full) | 0.565 | 0.312 | 0.602 | 0.737 | -0.626 | -0.329 | 2.3 | -0.332 | 1.28 | -1.1 (inactive) | -0.288 | 0.0855 (inactive) | -1.17 (inactive) | 0.0645 (inactive) | -0.206 (inactive) | 0.136 | -0.0471 | 0.592 | 1.8 | 0.157 |
| Cc1ccc(S[C@]2(C(=O)NCC(C)C)CC(=O)N(Cc3ccccc3)[C@@H]2c2ccc(CO)cc2I)cc1 | 1.38 | 0.904 | 0.139 | 0.312 | 1.27 | 0.564 | 1.03 | 0.536 | 0.503 | -0.56 (inactive) | 0.185 | -2.48 (inactive) | 0.229 (inactive) | 0.856 (inactive) | 1.27 (inactive) | 0.176 | 0.0422 | 0.298 | 0.835 | 2.21 |
| [N-]=[N+]=NCc1ccccc1C[C@]1(C(=O)O)N=C(c2ccc(OCCCO)cc2)O[C@H]1c1ccccc1 | 1.29 | 1.13 | 0.165 | 0.687 | 0.0944 | 0.87 | 0.0539 | -1.43 | 1.2 | 0.414 (inactive) | 0.0352 | -0.881 (inactive) | -0.556 (inactive) | -0.79 (inactive) | 2.11 (inactive) | 0.807 | 0.0566 | 1.8 | 1.99 | -0.474 |
| CCCNC(=O)[C@@]1(c2ccc([N+](=O)[O-])cc2)CC(=O)N(CC23CC4CC(CC(C4)C2)C3)[C@@H]1c1ccc(CO)cc1 | 1.19 | 1.04 | 0.117 | 0.356 | 0.509 | 1.23 | 0.582 | -0.197 | -0.109 | 0.494 (inactive) | 0.4 | -5.17 (inactive) | -0.293 (inactive) | 0.531 (inactive) | -0.312 (inactive) | -0.204 | -0.272 | 0.0865 | 0.319 | 0.34 |
